Values joined by “and” are separate entries in the source; they are usually repeats but may differ in a detail not shown here. Equal values may be shown once. About 2,000 (36%) of roughly 5,500 compounds were called active. Roughly 18% stayed inconclusive and do not appear here. Cut-off read from the data, not from the text of the source: active = normalized growth mostly below about 0.91 (no sharp cut-off); inconclusive = no clear call, values can overlap the other calls; inactive = mostly above about 0.92. Some of the results follow.
Assay: chemical genetic growth profiling, strain panel (AID 1159580);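 note: tested at 20 µM; growth read once vehicle control cultures reached saturation at 30 °C; 1 = growth at the plate median or of vehicle wells; lower values mean less growth of the strain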
Settings: S. cerevisiae deletion strains, growth OD

Measured: normalized growth

NC(N)=NC(=O)c1nc(Cl)c(N)nc1N
inactive: locus YAL013W, strain DEP1, hits give low values 0.935 | locus YAL021C, strain ccr4, hits give low values 0.977 | locus YAL026C, strain drs2, hits give low values 1.01 | locus YAL030W, strain snc1, hits give low values 1.01 | locus YAL040C, strain CLN3, hits give low values 1 | locus YBL061C, strain skt5, hits give low values 1.04 | locus YBR009C, strain hhf1, hits give low values 1.01 | locus YBR021W, strain FUR4, hits give low values 0.86 | locus YBR023C, strain chs3, hits give low values 1.04 | locus YBR171W, strain sec66, hits give low values 1.02 | locus YBR229C, strain ROT2, hits give low values 1 | locus YBR231C, strain swc5, hits give low values 1.02 | locus YBR279W, strain paf1, hits give low values 1.01 | locus YCL011C, strain gbp2, hits give low values 0.998 | locus YCL016C, strain dcc1, hits give low values 0.997 | locus YCL029C, strain bik1, hits give low values 1.02 | locus YCL061C, strain MRC1 (second series), hits give low values 0.995 | locus YCL061C, strain MRC1, hits give low values 1.03 | locus YCL069W, strain vba3, hits give low values 1.02 | locus YCR088W, strain abp1, hits give low values 1.03 | locus YDL005C, strain med2, hits give low values 1.02 | locus YDL035C, strain GPR1, hits give low values 0.983 | locus YDL040C, strain nat1, hits give low values 1.02 | locus YDL074C, strain BRE1, hits give low values 0.975 | locus YDL101C, strain DUN1, hits give low values 1.03 | locus YDL185W, strain tfp1, hits give low values 1.03 | locus YDL192W, strain arf1, hits give low values 1.02 | locus YDR001C, strain nth1, hits give low values 1.04 | locus YDR069C, strain doa4, hits give low values 1.04 | locus YDR101C, strain arx1, hits give low values 1.01 | locus YDR137W, strain rgp1, hits give low values 1.02 | locus YDR159W, strain sac3, hits give low values 1 | locus YDR162C, strain NBP2, hits give low values 1.02 | locus YDR195W, strain ref2 1.04 | locus YDR297W, strain sur2, hits give low values 1.02 | locus YDR318W, strain mcm21, hits give low values 1.02 | locus YDR334W, strain swr1, hits give low values 1.01 | locus YDR335W, strain msn5, hits give low values 1.01 | locus YDR388W, hits give low values 1.01 | locus YDR392W, strain spt3, hits give low values 0.988 | locus YDR502C, strain sam2, hits give low values 1.02 | locus YEL003W, strain gim4, hits give low values 1.02 | locus YEL037C, strain rad23, hits give low values 1.02 | locus YEL061C, strain CIN8 (second series), hits give low values 1.03 | locus YEL061C, strain CIN8, hits give low values 1 | locus YER002W, strain NOP16, hits give low values 1 | locus YER015W, strain faa2, hits give low values 1.03 | locus YER016W, strain bim1, hits give low values 1.02 | locus YER110C, hits give low values 1.02 | locus YER111C, strain swi4, hits give low values 1.03 | locus YER155C, strain BEM2 (second series), hits give low values 1.05 | locus YER155C, strain BEM2, hits give low values 1.01 | locus YER167W, strain BCK2, hits give low values 1 | locus YFR010W, strain ubp6, hits give low values 1.01 | locus YGL078C, strain dbp3, hits give low values 1.01 | locus YGL086W, strain mad1, hits give low values 1.01 | locus YGL167C, strain pmr1, hits give low values 1.04 | locus YGL173C, strain kem1, hits give low values 1.04 | locus YGL227W, strain vid30, hits give low values 1.03 | locus YGL240W, strain doc1, hits give low values 1.05 | locus YGL248W, strain PDE1, hits give low values 1.01 | locus YGL253W, strain hxk2, hits give low values 1 | locus YGR135W, strain pre9, hits give low values 0.987 | locus YGR229C, strain SMI1, hits give low values 0.994 | locus YGR252W, strain gcn5, hits give low values 0.896 | locus YHR013C, strain ard1, hits give low values 0.998 | locus YHR027C, strain rpn1, hits give low values 1.02 | locus YHR030C, strain SLT2, hits give low values 1.01 and 1 | locus YHR079C, strain IRE1 (second series), hits give low values 1.01 | locus YHR079C, strain IRE1, hits give low values 1 | locus YHR094C, strain hxt1, hits give low values 1.01 | locus YHR129C, strain ARP1, hits give low values 1.02 | locus YHR142W, strain chs7, hits give low values 1.02 | locus YHR200W, strain rpn10, hits give low values 1.02 | locus YIL066C, strain RNR3, hits give low values 1.02 | locus YIL073C, strain SPO22, hits give low values 1 | locus YIL125W, strain kgd1, hits give low values 1.01 | locus YIR030C, strain dcg1, hits give low values 1.02 | locus YJL092W, strain hpr5, hits give low values 1.01 | locus YJL095W, strain BCK1 (second series), hits give low values 1.03 | locus YJL095W, strain BCK1, hits give low values 0.962 and 1.01 | locus YJL115W, strain asf1, hits give low values 1.02 | locus YJL129C, strain trk1, hits give low values 1.04 | locus YJL134W, strain LCB3, hits give low values 1 | locus YJL154C, strain vps35, hits give low values 1.01 | locus YJL164C, strain tpk1, hits give low values 0.995 | locus YJL166W, strain qcr8, hits give low values 1.04 | locus YJL168C, strain set2, hits give low values 1.02 | locus YJL187C, strain SWE1 (second series), hits give low values 1.01 | locus YJL187C, strain SWE1, hits give low values 1.02 | locus YJR043C, strain POL32, hits give low values 1.02 | locus YJR066W, strain TOR1, hits give low values 0.959 | locus YJR075W, strain HOC1, hits give low values 1.02

— PubChem BioAssay AID1159580 (chemical genetic matrix, 2015)
